Results taken from PubChem BioAssay (EPA / NIEHS).
Inconclusive results are not listed. Active and inactive are the calls of the source. The calls were made as follows, unless noted: active = hit-call score of the fitted dose curve at least 0.9, where 1 is the maximum; inactive = score below 0.9.

How the values were obtained:
[1] = tested on: Brachyury (BRA) Protein Expression, Deisenroth Lab, TBXT (gene 6862); experiment: CCTE_Deisenroth_DEVTOX-GLR_legacy_Bra: (Legacy) CCTE's DevTox GLR-Endo Assay Evaluation of Brachyury (BRA) Protein Expression, Deisenroth Lab (AID 2284329)
Method in brief: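 RUES2-GLR human pluripotent cells are differentiated for 48 h and receive two chemical exposures 24 h apart, at 10 concentrations from 1 nM to 200 uM. Cells are fixed, nuclei stained and imaged. Bra+ cells are those with mean Bra intensity over 5x BMAD above the pluripotent control median, expressed as a percentage of cell count, after subtracting the 0.2% DMSO control median.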

[2] = CCTE_Deisenroth_DEVTOX-GLR_legacy_CellCount: (Legacy) Viability Assessment in CCTE's DevTox GLR-Endo Assay, Deisenroth Lab (AID 2284331); conditions: actives raise or lower the signal
Method in brief: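 Viability is taken from imaged nuclei counts in fixed RUES2-GLR cultures after 48 h of differentiation under two 24 h-spaced chemical exposures, 10 concentrations from 1 nM to 200 uM, gain or loss versus DMSO baseline.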

[3] = tested on: SRY-box transcription factor 17 (SOX17) Protein Expression, Deisenroth Lab, SOX17 (gene 64321); experiment: CCTE_Deisenroth_DEVTOX-GLR_legacy_Sox17: (Legacy) CCTE's DevTox GLR-Endo Assay Evaluation of SRY-box transcription factor 17 (SOX17) Protein Expression, Deisenroth Lab (AID 2284341); conditions: actives raise or lower the signal
Method in brief: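 Endoderm-differentiation readout in RUES2-GLR human pluripotent cells at 48 h, concentrations spanning 1 nM - 200 uM. Sox17-positive cells divided by total cell count; gain or loss relative to DMSO solvent control, n=4 experimental replicates.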

[4] = tested on: SRY-box transcription factor 2 (SOX2) Protein Expression, Deisenroth Lab, SOX2 (gene 6657); experiment: CCTE_Deisenroth_DEVTOX-GLR_legacy_Sox2: (Legacy) CCTE's DevTox GLR-Endo Assay Evaluation of SRY-box transcription factor 2 (SOX2) Protein Expression, Deisenroth Lab (AID 2284346)
Method in brief: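 RUES2-GLR human pluripotent cells were differentiated for 48 h with two chemical doses 24 h apart, over 1 nM-200 uM. Sox2+ cells were those above 5x BMAD of the endoderm-control median; percent Sox2+ minus the 0.2% DMSO median was used, from n=4 replicates.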

[5] = tested on: SRY-box transcription factor 17 (SOX17) Protein Expression, Deisenroth Lab, SOX17 (gene 64321); experiment: CCTE_Deisenroth_DEVTOX-GLR_Endo_SOX17: CCTE's DevTox GLR-Endo Assay Evaluation of SRY-box transcription factor 17 (SOX17) Protein Expression, Deisenroth Lab (AID 2284413)
Method in brief: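 RUES2-GLR human pluripotent cells were differentiated toward endoderm for 48 h and received two compound doses 24 h apart (1 nM - 200 uM, 10 points). High-content imaging of fixed cells gave the percent SOX17+ cells per cell count, expressed as percent change versus 0.2% DMSO.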

[6] = tested on: SRY-box transcription factor 2 (SOX2) Protein Expression, Deisenroth Lab, SOX2 (gene 6657); experiment: CCTE_Deisenroth_DEVTOX-GLR_Endo_SOX2: CCTE's DevTox GLR-Endo Assay Evaluation of SRY-box transcription factor 2 (SOX2) Protein Expression, Deisenroth Lab (AID 2284412; active = hit-call score of the fitted dose curve at least 0.9, where 1 is the maximum)
Method in brief: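 RUES2-GLR human pluripotent cells were seeded 24 h, then differentiated 48 h with two chemical exposures 24 h apart. Cells were fixed, nuclei stained and imaged by high-content microscopy. Endpoint is %SOX2+ cells over cell count, minus 0.2% DMSO control; 10-point series 1 nM–200 uM.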

Measured: outcome

O=C(O)c1ccccc1O
inactive: [1] | [2] | [3] | [4] | [5]

CC(C)Cc1ccc(C(C)C(=O)O)cc1 (centres undefined)
inactive: [2] | [4] | [6] | [5]
